A short description of assay [1]: qHTS assay to identify small molecule agonists of the constitutive androstane receptor (CAR) signaling pathway - cell viability counter screen (AID 1224836). Also: nearly all actives have a fitted effect of over 45% in size. To be noted: HepG2-CYP2B6-hCAR viability, CellTiter-Fluor, 23 h, PK11195 added to every well; series mostly up to 92.4 µM. The gist of the method:
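Compound titrations (15 concentrations) went onto HepG2-CYP2B6-hCAR cells 4 h after seeding, alongside PK11195 at a final 0.75 uM; a 23 h, 37 C/5% CO2 incubation preceded CellTiter-Fluor viability measurement.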
(In general: Quantitative high-throughput screening tests each substance at several concentrations.)

A short description of assay [2]: qHTS assay to identify small molecule antagonists of the constitutive androstane receptor (CAR) signaling pathway - cell viability counter screen (AID 1224837). Also: nearly all actives have a fitted effect of over 45% in size. Also: potency is read from the fitted curve at half-maximal effect. To be noted: HepG2-CYP2B6-hCAR viability, CellTiter-Fluor, 23 h, co-treated with 50 nM CITCO; series mostly up to 92.4 µM. The gist of the method: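 Fluorescence from CellTiter-Fluor served as the viability signal. Human hepatoma HepG2 cells stably bearing hCAR and CYP2B6-2.2kb received compound plus CITCO (50 nM final) for 23 hr.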

A short description of assay [3]: qHTS assay to identify small molecule antagonists of the estrogen related receptor signaling pathway with the pleiotropic PPARgamma coactivator (PGC) from Tox21 10K library - cell viability counter screen (AID 1224840; active = well fitted cell-killing curve with a large enough effect in the repeat runs, not every such curve was filed as active; also: nearly all actives have a fitted effect of over 40% in size). The note with it: PGC/ERR reporter cells viability, CellTiter-Fluor, 17.5 h; series mostly up to 92.4 µM. The gist of the method: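 Compounds in DMSO, alongside positive and negative controls, were pinned onto PGC/ERR cells (2,000 per well). Exposure lasted 17.5 hours at 37 C, followed by a 30-minute CellTiter-Fluor incubation and fluorescence reading.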

Assay [4] concerns the target Thyrotropin receptor (Homo sapiens) (UniProt P16473). In words: qHTS assay to identify small molecule agonists of the thyroid stimulating hormone receptor (TSHR) signaling pathway (AID 1224843; calls by dose curve; also: nearly all actives have a fitted effect of over 45% in size). The note with it: TSHR-HEK293 cells, cAMP HTRF, agonist mode, 30 min; series mostly up to 92.4 µM. The gist of the method:
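TSHR-HEK293 cells in agonist mode, 30 min room-temperature step, then cAMP measured by competitive HTRF (cAMP-d2 with anti-cAMP cryptate) after 1 h at room temperature. Tested at 15 concentrations in triplicate.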

A short description of assay [5]: qHTS assay to identify small molecule agonists of the hypoxia (HIF-1) signaling pathway - cell viability counter screen (AID 1224844; calls by dose curve; also: nearly all actives have a fitted effect of over 50% in size; also: potency is read from the fitted curve at half-maximal effect). The note with it: HRE-bla ME-180 viability, CellTiter-Glo luminescence, 17 h; series mostly up to 76.8 µM. The gist of the method: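 Luminescent ATP content (CellTiter-Glo, 30 min, room temperature) served as the viability measure in HRE-bla ME-180 cells exposed to compounds for 17 hrs in low-serum medium (0.5% dialyzed FBS).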

In assay [6] the target is Nuclear receptor subfamily 1 group I member 3 (Homo sapiens) (UniProt Q14994). In words: qHTS assay to identify small molecule antagonists of the constitutive androstane receptor (CAR) signaling pathway (AID 1224838).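 Also: HepG2 cells stably expressing hCAR with CYP2B6 luciferase reporter stimulated by CITCO; nearly all actives have a fitted effect of over 40% in size.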 Also: potency is read from the fitted curve at half-maximal effect. The note with it: HepG2-CYP2B6-hCAR luciferase, CITCO-stimulated, 24 h; series mostly up to 92.4 µM. Put shortly: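 Quantitative HTS in double-stable HepG2-CYP2B6-hCAR cells. After 4 h plating, cells get compound (15 concentrations) and CITCO at 50 nM final, incubate 24 h at 37 C, then ONE-Glo luminescence is read.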

Assay [7] has the same target. Description: qHTS assay to identify small molecule agonists of the constitutive androstane receptor (CAR) signaling pathway (AID 1224839). Also: nearly all actives have a fitted effect of over 15% in size. Also: potency is read from the fitted curve at half-maximal effect.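 As to activation: HepG2 cells stably carrying human CAR and a CYP2B6 luciferase reporter.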 The note with it: HepG2 hCAR CYP2B6-luciferase, agonist mode, 24 h; series mostly up to 92.4 µM. The gist of the method:
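In this screen, CAR-driven CYP2B6 promoter activity is measured by luminescence in HepG2-CYP2B6-hCAR cells after 24 h with test compounds and 0.75 uM PK11195 (final concentration).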

Assay [8] is described as follows: qHTS assay to identify small molecule agonists of the estrogen related receptor signaling pathway with the pleiotropic PPARgamma coactivator (PGC) from Tox21 10K library (AID 1224842). Also: nearly all actives have a fitted effect of over 15% in size. Also: potency is read from the fitted curve at half-maximal effect. To be noted: PGC/ERR reporter cell line, luciferase ONE-Glo, 18 h; series mostly up to 92.4 µM. The gist of the method:
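PGC/ERR reporter cell line, 2,000 cells per well, incubated 6 h at 37 C before 23 nL compound in DMSO was added. After 18 h at 37 C, One-Glo luminescence read following 30 min at room temperature.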

A short description of assay [9]: qHTS assay to identify small molecule antagonists of the estrogen related receptor signaling pathway with the pleiotropic PPARgamma coactivator (PGC) from Tox21 10K library (AID 1224841; call rule not given here; also: actives are mostly falling curves and most rising ones were filed inactive; nearly all actives have a fitted effect of over 50% in size). The note with it: PGC/ERR reporter cell line, ONE-Glo luciferase, 18 h; series mostly up to 92.4 µM. Put shortly: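 Compound exposure ran 18 hours at 37 C in PGC/ERR cells (2,000/well) that had first rested 6 hours in a 37 C/5% CO2 incubator. Luciferase activity was then detected with One-Glo after a 30-minute room-temperature step.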

Structures are written as SMILES. Inconclusive results are not listed. Unmarked numbers belong to inactive results. Calls of active or inactive are those of the source. Unless noted, calls follow the shape of the dose curve; as a rule, active = well fitted curve in the direction sought with a large enough effect in the repeat runs; inconclusive = weak or mixed curves; inactive = no such curve, though single readings can be large; an effect the other way counts as inactive or inconclusive.
% is scaled to controls: 0 for no effect and ±100 for the full control effect.

Sequence of Thyrotropin receptor (Homo sapiens) (P16473 whole entry, looked up): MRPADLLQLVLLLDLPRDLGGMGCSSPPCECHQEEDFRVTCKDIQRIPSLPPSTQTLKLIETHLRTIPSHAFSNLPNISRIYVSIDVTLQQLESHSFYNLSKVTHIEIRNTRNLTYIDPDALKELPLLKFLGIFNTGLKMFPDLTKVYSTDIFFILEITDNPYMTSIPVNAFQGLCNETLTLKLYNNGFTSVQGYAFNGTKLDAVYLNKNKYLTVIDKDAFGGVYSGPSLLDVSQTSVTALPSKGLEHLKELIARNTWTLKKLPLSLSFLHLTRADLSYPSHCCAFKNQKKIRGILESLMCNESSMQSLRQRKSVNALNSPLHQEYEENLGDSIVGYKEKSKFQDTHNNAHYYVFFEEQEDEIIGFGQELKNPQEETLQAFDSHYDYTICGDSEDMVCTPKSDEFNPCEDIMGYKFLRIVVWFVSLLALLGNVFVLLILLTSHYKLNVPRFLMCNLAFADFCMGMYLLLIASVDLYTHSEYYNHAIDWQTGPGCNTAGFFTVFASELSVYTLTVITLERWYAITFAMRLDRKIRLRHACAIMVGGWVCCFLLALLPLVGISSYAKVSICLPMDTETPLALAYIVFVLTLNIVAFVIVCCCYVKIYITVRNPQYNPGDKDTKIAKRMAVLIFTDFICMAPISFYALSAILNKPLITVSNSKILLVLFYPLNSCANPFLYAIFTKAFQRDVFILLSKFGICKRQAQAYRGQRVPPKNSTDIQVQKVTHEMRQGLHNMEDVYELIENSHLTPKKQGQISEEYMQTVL
Sequence of Nuclear receptor subfamily 1 group I member 3 (Homo sapiens) (Q14994 whole entry, looked up): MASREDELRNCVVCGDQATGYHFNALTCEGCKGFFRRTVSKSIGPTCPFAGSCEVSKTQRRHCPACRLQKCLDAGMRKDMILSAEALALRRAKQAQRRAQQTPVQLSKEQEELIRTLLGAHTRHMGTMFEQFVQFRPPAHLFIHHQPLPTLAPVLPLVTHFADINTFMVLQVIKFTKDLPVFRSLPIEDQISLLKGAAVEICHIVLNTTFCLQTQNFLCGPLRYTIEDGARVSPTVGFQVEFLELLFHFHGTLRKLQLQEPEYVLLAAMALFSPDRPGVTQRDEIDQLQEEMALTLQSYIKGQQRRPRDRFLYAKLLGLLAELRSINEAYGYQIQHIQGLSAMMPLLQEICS

`C[Si](C)O[Si](C)(C)O[Si](C)(C)O[Si](C)C`: the Potency entry in assay [1], in assay [2], in assay [3], in assay [4] and in assay [5] was “inactive” each time.

Take `S=C(S)NCCNC(=S)S`: the Potency result in assay [2], in [3] and in [4] was “inactive” in each case.

Take `CCCCOC(O)CC` (centres undefined): the Potency entry in assay [1], in assay [2], in assay [3], in assay [4] and in assay [5] was “inactive” each time.

`C[C@@H](C1=C(CCN(C)C)Cc2ccccc21)c1ccccn1`: the Potency entry in assay [1], in assay [2], in assay [3], in assay [4] and in [5] was “inactive” each time.

`CCOC(=O)C1=NN(c2ccccc2)C(=O)C1`: the Potency entry in assay [1], in [2], in [3] and in [4] was “inactive” each time.

Turning to `CCOC(=O)[C@H](CCc1ccccc1)N[C@H]1CCc2ccccc2N(CC(=O)O)C1=O`, the Potency result in [2], in [6], in assay [7] and in assay [4] was “inactive” each time.

Regarding `Nc1ccc(C(=O)Nc2ccccc2N)cc1`, the Potency result in assay [1], in [2], in assay [7], in assay [3] and in assay [4] was “inactive” in each case. Moreover, the figures for the Potency in [8] and in assay [5] were 11.9 µM (active) and 12 µM (active), respectively.

Turning to `CC(C)c1ccccc1C(C)C`, the Potency result in assay [1], in assay [2], in assay [3] and in assay [5] was “inactive” throughout.

For the molecule `Cn1sccc1=O`, the Potency entry in assay [2], in assay [3], in assay [9] and in [4] was “inactive” each time. Further, the Potency in assay [6] was 24.3 µM (active).

Turning to `CCCCC(CC)COCCCN` (centres undefined), the Potency result in assay [1], in [2], in assay [3], in assay [8], in assay [4] and in assay [5] was “inactive” each time.

`CN(C)CC/C=C1\c2ccccc2COc2ccccc21`: the Potency result in assay [6], in [7], in [3], in assay [4] and in [5] was “inactive” throughout.

Take `CCCCc1cc2ccccc2c(OCCN(C)C)n1`: the Potency result in [1], in assay [2], in assay [3] and in [4] was “inactive” each time.

Regarding `C1CCC2OC2C1` (centres undefined), the Potency result in assay [1], in assay [2], in assay [3], in assay [4] and in assay [5] was “inactive” in each case.

Take `CN1CCC(=C2c3ccccc3C=Cc3ccccc32)CC1`: the Potency result in assay [2], in assay [6], in assay [7], in [3], in [9] and in assay [8] was “inactive” throughout. Also, the Potency result in assay [4] was “inactive”.

In the case of `CNCC[C@@H](Oc1ccccc1C)c1ccccc1`, the Potency entry in [1], in assay [2], in assay [3], in [8], in assay [4] and in assay [5] was “inactive” each time.

In the case of `O=C(c1ccccc1)c1ccc2n1CCC2C(=O)O` (centres undefined), the Potency entry in assay [1], in assay [2], in [6], in assay [3] and in assay [5] was “inactive” in each case.

For the molecule `N#Cc1cc2ccccc2c2ccccc12`, the Potency entry in assay [2], in [6], in assay [3] and in assay [5] was “inactive” each time.

For the molecule `CCCCOc1ccc(CC(=O)NO)cc1`, the Potency result in assay [6], in assay [7] and in assay [3] was “inactive” each time.

With `O=C(Cl)c1c(Cl)cccc1Cl`, the Potency result in assay [1], in [2], in assay [6], in assay [3], in [4] and in assay [5] was “inactive” throughout.

With `CCN(CC)CCc1nc(-c2ccccc2)no1`, the Potency result in assay [2], in assay [6], in assay [3], in [8], in assay [4] and in [5] was “inactive” in each case. In assay [7], the Potency is 9.44 µM (active).

Consider `O=C(/C=C/c1ccc(O)c(O)c1)O[C@@H]1C[C@](O)(C(=O)O)C[C@@H](O)[C@H]1O`, for which the Potency result in assay [1], in assay [2], in assay [3] and in [5] was “inactive” in each case.

`COc1ccc(OC)c(OC)c1`: the Potency result in assay [2], in assay [6], in assay [7], in assay [3], in [4] and in assay [5] was “inactive” in each case.

For `OC(CCN1CCCCC1)(c1ccccc1)C1CCCCC1` (centres undefined), the Potency result in assay [1], in assay [7], in assay [3], in assay [9], in assay [8] and in assay [5] was “inactive” each time.

For the molecule `CC1(C)[C@H]2CC[C@]1(C)[C@H](O)C2`, the Potency result in [1], in assay [2], in assay [6], in [3], in assay [4] and in [5] was “inactive” throughout.

Consider `CCOc1ccc2[nH]cc(C(=O)NCc3ccccc3)c(=O)c2n1`, for which the Potency entry in assay [2], in assay [6], in assay [3], in assay [8], in assay [4] and in assay [5] was “inactive” throughout.

As for `CCN(CC)CCOc1ccc2c(c1)C(=O)c1cc(OCCN(CC)CC)ccc1-2`, the Potency in assay [2] is 23.7 µM (active). Also, the Potency entry in assay [9] and in assay [8] was “inactive” throughout.

As to `CC(=O)NCCCS(=O)(=O)O`, the Potency entry in assay [2], in [6], in assay [7], in assay [3], in [4] and in [5] was “inactive” throughout.

With `NC[C@H]1O[C@H](O[C@H]2[C@H](O)[C@@H](O[C@H]3O[C@H](CO)[C@@H](O)[C@H](N)[C@H]3O)[C@H](N)C[C@@H]2N)[C@H](O)[C@@H](O)[C@@H]1O`, the values for the viability change, negative = cytotoxic in assay [1] and in assay [3] were -3.02% [at 8.39 µM] and 5.71% [at 8.39 µM], respectively. In addition, the activity change, negative = cytotoxicity in assay [2] was 2.42% [at 8.39 µM]; in assay [5] it was -8.41% [at 6.97 µM]. In addition, the results for the activation in assay [8] and in assay [4] were 1.17% [at 8.39 µM] and -0.345% [at 8.39 µM], respectively.

`C=Cc1c(C)c2cc3[nH]c(cc4nc(cc5nc(cc1[nH]2)C(C)=C5CCC(=O)O)C(CCC(=O)O)=C4C)c(C)c3C=C`: the Potency result in assay [6], in assay [7], in assay [3], in assay [9] and in assay [8] was “inactive” throughout. Also, the Potency in assay [5] is 19 µM (active).

The values are drawn from PubChem BioAssay (Tox21).
